These results are taken from PubChem BioAssay (NCI).

SMILES strings stand for the structures. About 79,000 compounds went through this panel and 15% of them were active in at least one assay; those are over-represented in the sample as a whole. A number with no mark means an inactive call. Active and inactive are the calls of the source. Cut-off read from the data, not from the text of the source: active = growth inhibition above about 70%; inactive = the rest.

Test [1] can be described thus: NCI Yeast Anticancer Drug Screen. Data for the rad50 strain (AID 155).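 Note: 0% = growth of vehicle-only cultures of the same strain.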 Particulars: S. cerevisiae rad50 strain growth inhibition, stronger effect = higher value. The gist of the method: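 Yeast carrying a defined DNA repair defect were exposed to test compounds, and growth was compared with vehicle-treated controls to give percent inhibition.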
Test [2] can be described thus: NCI Yeast Anticancer Drug Screen. Data for the mec2-1 strain (AID 157). Particulars: S. cerevisiae mec2-1 strain, stronger effect = higher value. An outline of the steps:
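Each compound was tested on mec2-1 yeast, a strain altered in DNA damage repair or cell cycle control. Growth inhibition is reported relative to vehicle.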

The nature of test [3]: NCI Yeast Anticancer Drug Screen. Data for the sgs1 mgt1 strain (AID 161).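 Note: 0% = growth of cultures given vehicle only.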 To be noted: S. cerevisiae sgs1 mgt1 strain, stronger effect = higher value. The gist of the method: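 Inhibition of yeast growth, normalised to vehicle-treated controls, is reported for a strain bearing genetic alterations in DNA damage repair.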
A short description of test [4]: NCI Yeast Anticancer Drug Screen. Data for the cln2 rad14 strain (AID 165).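 Note: 0% = growth equal to vehicle treated cultures.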 To be noted: S. cerevisiae cln2 rad14 strain, stronger effect = higher value. The gist of the method:
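Test compounds were added to cln2 rad14 yeast cultures; inhibition of growth was then determined by comparison with vehicle treatment.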

Test [5] can be described thus: NCI Yeast Anticancer Drug Screen. Data for the bub3 strain (AID 167). To be noted: S. cerevisiae bub3 mutant strain, stronger effect = higher value. An outline of the steps:
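Compounds were applied to a genetically altered yeast strain carrying a cell-cycle control defect. Growth inhibition was scored against vehicle-treated controls.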

Test [6] is described as follows: NCI Yeast Anticancer Drug Screen. Data for the mlh1 rad18 strain (AID 175). Particulars: S. cerevisiae mlh1 rad18 strain growth inhibition, stronger effect = higher value. The gist of the method:
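Inhibition values reflect reduced growth of mutant yeast versus vehicle-treated controls following compound exposure; the mutations affect DNA damage repair.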

Where [7] appears, read: at 5.0 µM (retest, dose inferred, filed as 0.5).
Setting [8] is: at 50.0 µM (retest, dose inferred, filed as 5.0).

On to `N#CC#Cc1cccc(C#CC#N)c1`, for which the growth inhibition is 98% (active) in test [1] (setting [7]); 98% (active) in test [1] (setting [8]); 98% (active) in test [1] (at 50.0 µM); 99% (active) in test [2] (setting [7]); 99% (active) in test [2] (setting [8]); 98.9% (active) in test [2] (at 50.0 µM). Further, the growth inhibition is 99% (active) in test [3] (setting [7]); 99% (active) in test [3] (setting [8]); 50% in test [3] (at 50.0 µM); 99% (active) in test [4] (setting [7]); 98% (active) in test [4] (setting [8]); 98.8% (active) in test [4] (at 50.0 µM). The growth inhibition was 98% (active) in test [5] (setting [7]); 98% (active) in test [5] (setting [8]); 98.9% (active) in test [5] (at 50.0 µM); 99% (active) in test [6] (setting [7]); 98% (active) in test [6] (setting [8]); 99.2% (active) in test [6] (at 50.0 µM).

With `CC(C)C1=CC2=CCC3C(C)(C(=O)O)CCCC3(C)C2CC1` (configuration not stated) (tested in a mixture with another compound), the growth inhibition in test [1] (setting [7]) was -8%; in test [1] (setting [8]) it was 80% (active); in test [1] (at 50.0 µM), 75.5% (active); in test [2] (setting [7]) it was -16%; in test [2] (setting [8]) it was 96% (active); in test [2] (at 50.0 µM), 75.7% (active). Moreover, the growth inhibition in test [3] (setting [7]) was -13%; in test [3] (setting [8]), 88% (active); in test [3] (at 50.0 µM) it was 75.5% (active); in test [4] (setting [7]), -17%; in test [4] (setting [8]), 85% (active); in test [4] (at 50.0 µM) it was 88.5% (active). Besides, the growth inhibition was -14% in test [5] (setting [7]); 88% (active) in test [5] (setting [8]); 89.5% (active) in test [5] (at 50.0 µM); -3% in test [6] (setting [7]); 92% (active) in test [6] (setting [8]); 88.8% (active) in test [6] (at 50.0 µM).

For `NC(=O)NCCCCC1NC(=S)N(c2ccccc2)C1=O` (configuration not stated), the growth inhibition is -5% in test [1] (setting [7]); -4% in test [1] (setting [8]); -3.85% in test [1] (at 50.0 µM); -8% in test [2] (setting [7]); -16% in test [2] (setting [8]); -3.45% in test [2] (at 50.0 µM). Also, the growth inhibition in test [3] (setting [7]) was -7%; in test [3] (setting [8]), 47%; in test [3] (at 50.0 µM), 29.8%; in test [4] (setting [7]), -3%; in test [4] (setting [8]), -3%; in test [4] (at 50.0 µM) it was -4.9%. Further, the growth inhibition in test [5] (setting [7]) is -9%; in test [5] (setting [8]) it was -7%; in test [5] (at 50.0 µM), 5.05%; in test [6] (setting [7]), -9%; in test [6] (setting [8]), -8%; in test [6] (at 50.0 µM) it was -12.3%.

Take `O=C1/C(=C/c2cccc(Br)c2)CCc2ccccc21`: the growth inhibition is 1% in test [1] (setting [7]); 26% in test [1] (setting [8]); 66.3% in test [1] (at 50.0 µM); 8% in test [2] (setting [7]); 49% in test [2] (setting [8]); 18.4% in test [2] (at 50.0 µM). Also, the growth inhibition in test [3] (setting [7]) is 13%; in test [3] (setting [8]), 58%; in test [3] (at 50.0 µM), 61.4%; in test [4] (setting [7]) it was -5%; in test [4] (setting [8]) it was 16%; in test [4] (at 50.0 µM), 22.4%. In addition, the growth inhibition in test [5] (setting [7]) was 44%; in test [5] (setting [8]), 82% (active); in test [5] (at 50.0 µM), 74.6% (active); in test [6] (setting [7]) it was 13%; in test [6] (setting [8]), 64%; in test [6] (at 50.0 µM), 65.8%.

As to `O=C1c2ccccc2C(=O)[C@@]23O[C@@]12C1(Oc2cccc4cccc(c24)O1)[C@@H]1O[C@@H]1[C@@H]3O`, the growth inhibition in test [1] (setting [7]) is 79% (active); in test [1] (setting [8]), 98% (active); in test [1] (at 50.0 µM) it was 88.1% (active); in test [2] (setting [7]), 84% (active); in test [2] (setting [8]) it was 99% (active); in test [2] (at 50.0 µM), 91% (active). The growth inhibition in test [3] (setting [7]) was 62%; in test [3] (setting [8]), 99% (active); in test [3] (at 50.0 µM), 91.2% (active); in test [4] (setting [7]), 48%; in test [4] (setting [8]), 98% (active); in test [4] (at 50.0 µM) it was 88.7% (active). Further, the growth inhibition in test [5] (setting [7]) was 56%; in test [5] (setting [8]) it was 99% (active); in test [5] (at 50.0 µM), 89.5% (active); in test [6] (setting [7]) it was 85% (active); in test [6] (setting [8]) it was 98% (active); in test [6] (at 50.0 µM) it was 84.9% (active).

As to `O=C(NCCl)Nc1ccccc1`, the growth inhibition in test [1] (setting [7]) is -3%; in test [1] (setting [8]), 62%; in test [1] (at 50.0 µM) it was 57.7%; in test [2] (setting [7]), 5%; in test [2] (setting [8]), 82% (active); in test [2] (at 50.0 µM), 62.8%. Besides, the growth inhibition in test [3] (setting [7]) was 8%; in test [3] (setting [8]), 86% (active); in test [3] (at 50.0 µM), 67.9%; in test [4] (setting [7]) it was 1%; in test [4] (setting [8]), 65%; in test [4] (at 50.0 µM) it was 17.9%. Also, the growth inhibition is 6% in test [5] (setting [7]); 79% (active) in test [5] (setting [8]); 67.5% in test [5] (at 50.0 µM); 6% in test [6] (setting [7]); 83% (active) in test [6] (setting [8]); 66% in test [6] (at 50.0 µM).

For `COC1OC(CBr)C(OC(c2ccccc2)(c2ccccc2)c2ccccc2)C(OC(c2ccccc2)(c2ccccc2)c2ccccc2)C1OC(c1ccccc1)(c1ccccc1)c1ccccc1` (configuration not stated), the growth inhibition in test [1] (setting [7]) was -11%; in test [1] (setting [8]), 11%; in test [1] (at 50.0 µM), 98.8% (active); in test [2] (setting [7]), -12%; in test [2] (setting [8]) it was -27%; in test [2] (at 50.0 µM), 98.7% (active). Further, the growth inhibition in test [3] (setting [7]) is -11%; in test [3] (setting [8]) it was -9%; in test [3] (at 50.0 µM), 98.5% (active); in test [4] (setting [7]), -8%; in test [4] (setting [8]), 33%; in test [4] (at 50.0 µM) it was 96.5% (active). Also, the growth inhibition in test [5] (setting [7]) was -2%; in test [5] (setting [8]), 25%; in test [5] (at 50.0 µM) it was 97.7% (active); in test [6] (setting [7]), -5%; in test [6] (setting [8]) it was 32%; in test [6] (at 50.0 µM) it was 98% (active).

In the case of `S=C(Nc1ccc(N=Nc2ccccc2)cc1)SCc1ccccc1`, the growth inhibition in test [1] (setting [7]) was 1%; in test [1] (setting [8]), 16%; in test [1] (at 50.0 µM) it was 63.3%; in test [2] (setting [7]), 3%; in test [2] (setting [8]) it was 25%; in test [2] (at 50.0 µM), 97.7% (active). The growth inhibition in test [3] (setting [7]) is 4%; in test [3] (setting [8]) it was 28%; in test [3] (at 50.0 µM) it was 95.6% (active); in test [4] (setting [7]), 3%; in test [4] (setting [8]), 8%; in test [4] (at 50.0 µM), 89.6% (active). Moreover, the growth inhibition in test [5] (setting [7]) was -1%; in test [5] (setting [8]), 11%; in test [5] (at 50.0 µM), 98.5% (active); in test [6] (setting [7]) it was -6%; in test [6] (setting [8]), 59%; in test [6] (at 50.0 µM), 96% (active).

Consider `COC1/C=C\C=C(/C)C(=O)NC2=CC(=O)C(N)=C(CC(C)CC(OC)C(O)C(C)C=C(C)C1OC(N)=O)C2=O` (configuration not stated), for which the growth inhibition in test [1] (setting [7]) is -28%; in test [1] (setting [8]), 88% (active); in test [1] (at 50.0 µM), 86.4% (active); in test [2] (setting [7]), -23%; in test [2] (setting [8]), 91% (active); in test [2] (at 50.0 µM), 87.7% (active). Besides, the growth inhibition in test [3] (setting [7]) was 5%; in test [3] (setting [8]), 92% (active); in test [3] (at 50.0 µM) it was 88% (active); in test [4] (setting [7]), -36%; in test [4] (setting [8]), 81% (active); in test [4] (at 50.0 µM), 76.9% (active). In addition, the growth inhibition is -16% in test [5] (setting [7]); 93% (active) in test [5] (setting [8]); 87.9% (active) in test [5] (at 50.0 µM); -22% in test [6] (setting [7]); 89% (active) in test [6] (setting [8]); 84% (active) in test [6] (at 50.0 µM).
